Measured values published in PubChem BioAssay (NCI).
About 83,000 compounds went through this panel and 20% of them were active in at least one assay; those are over-represented in the sample as a whole.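 Percent growth is the endpoint: 0 to 100 indicates growth inhibition (40 means 60% inhibition), 0 means no net growth, and negative values indicate cell death.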 Active and inactive are the calls of the source. How the source made its calls: active means growth percent below 10; inactive means the rest.

Assays:
Assay in all cases: NCI-60 one-dose screen, 48 h (100 = growth as untreated, 0 = no growth, -100 = all killed)
Details in all cases: 10 µM unless noted
[1] = test system: HCT-15 colon
[2] = test system: HT29 colon
[3] = test system: SNB-75 CNS
[4] = test system: SNB-19 CNS
[5] = test system: U251 CNS
[6] = test system: PC-3 prostate
[7] = test system: SK-MEL-5 melanoma
[8] = test system: UACC-62 melanoma
[9] = test system: LOX IMVI melanoma
[10] = test system: SK-MEL-28 melanoma

Measured: growth

CC1CN(S(=O)(=O)c2oc(-c3ccc(Cl)cc3)nc2C#N)CC(C)O1 (stereo not given)
inactive: [2] 58.5% | [3] 91.1% | [4] 97.5% | [5] 89.6% | [6] 90.2% | [7] 92.7% | [8] 96.7% | [10] 97.9%
active: [1] -26.5% | [9] 8.2%

COc1c(B(O)O)cccc1-c1cc(C)c2c(ccc3[nH]ncc32)n1
active: [3] -29.9%
inactive: [1] 95.2% | [2] 88.2% | [4] 91.1% | [5] 87.8% | [6] 84.3% | [7] 88.9% | [8] 98.8% | [9] 56.9% | [10] 116%

O=C(O)CCN1C(=O)/C(=C/C(Cl)=C/c2ccccc2)SC1=S
active: [1] -50.3% | [9] -32.4%
inactive: [2] 10.1% | [3] 13.2% | [4] 34.5% | [5] 20.8% | [6] 47% | [7] 38.9% | [8] 16.1% | [10] 13.9%

COc1ccc(C(=O)/C=C/c2c(C(F)(F)F)nc3ccccn23)cc1OC
inactive: [4] 16.5% | [6] 30.6% | [10] 28.2%
active: [1] -13.6% | [2] 6.89% | [3] -19.9% | [5] 7.17% | [7] 4.43% | [8] 5.04% | [9] -53.1%

COc1cc2c(c(OC)c1OC)CCC(c1cccc(C(=O)Nc3ccc(C#N)cc3)c1)O2 (stereo not given)
active: [7] -12.7%
inactive: [1] 59.7% | [2] 69.3% | [3] 57.3% | [4] 58.7% | [5] 64.2% | [6] 14% | [8] 24.6% | [9] 39.5% | [10] 58.8%

CCCNc1nc2ccccc2c2c1S(=O)(=O)c1ccc(Cl)cc1C2=O
active: [1] 7.22% | [2] 9.72% | [5] 1.6% | [7] 2.77% | [9] 4.45%
inactive: [3] 15.6% | [4] 24.4% | [6] 25.1% | [8] 10.9% | [10] 32.8%

N#Cc1ccc(O)c(C2=NCC(c3cccc(Oc4ccccc4)c3)O2)c1 (stereo not given)
inactive: [1] 26.8% | [2] 13.8% | [3] 51.7% | [4] 22.3% | [6] 31.4% | [7] 32.7% | [9] 23% | [10] 37.5%
active: [5] 3.98% | [8] -1.59%

O=C(Nc1ccccc1)Nc1ncnc2c1ncn2-c1ccc(Cl)cc1
inactive: [1] 79% | [2] 80.4% | [3] 44.3% | [4] 97.1% | [5] 77.6% | [6] 104% | [7] 94.9% | [8] 89.3% | [9] 91.9% | [10] 95.5%

C=C(CBr)[C@@H]1CC[C@]2(C(=O)O)CC[C@]3(C)[C@H](CC[C@@H]4[C@@]5(C)CCC(=O)C(C)(C)[C@@H]5CC[C@]43C)[C@@H]12
inactive: [1] 73.2% | [2] 97.5% | [3] 98.7% | [4] 78.7% | [5] 70.9% | [6] 57.4% | [7] 50.5% | [8] 69% | [9] 75.4% | [10] 88.7%

O=C(CN1CCCCC1)Nc1nc(-c2cc3ccccc3oc2=O)cs1
inactive: [1] 102% | [2] 100% | [3] 82.4% | [4] 100% | [5] 97.4% | [6] 97.8% | [7] 96% | [8] 91.7% | [9] 101% | [10] 102%

NC(=O)c1cc(I)ccc1NC(=O)/C=C/c1ccccc1
inactive: [1] 24.5% | [2] 22.1% | [3] 30.1% | [4] 27.3% | [5] 21.8% | [6] 15.4% | [7] 24.5% | [8] 64.9% | [9] 35.1% | [10] 12%

COC(=O)/C=C1/SC(=Nc2cccc(OC)c2)N(CCc2c[nH]c3ccc(O)cc23)C1=O
inactive: [1] 26.4% | [2] 92% | [3] 71% | [4] 54.3% | [5] 45.4% | [6] 46% | [7] 63.6% | [8] 53.4% | [9] 23.5% | [10] 70.9%

Fc1cnccc1C1CC(c2ccc(N3CCNCC3)cc2)=NN1 (stereo not given)
inactive: [1] 97.6% | [2] 60.2% | [3] 101% | [4] 97.5% | [5] 95.1% | [6] 70.3% | [7] 85.8% | [8] 81.9% | [9] 94.3% | [10] 116%

CN1CCN(C(=O)c2ccc(NC(=O)c3cc4c(nn3)NCCN4Cc3cc(Cl)ccc3Cl)cc2)CC1
inactive: [1] 68% | [2] 63.2% | [3] 79.4% | [4] 92.2% | [5] 65.6% | [6] 71.1% | [7] 75.2% | [8] 92.5% | [9] 59.4% | [10] 89%

COc1ccc2c(c1)CC[C@H](O)/C2=C/c1cc(OC)c(OC)c(OC)c1
inactive: [1] 13.9% | [3] 19.1% | [4] 38.3% | [5] 13.3% | [6] 17.8% | [8] 31.8% | [9] 18.2% | [10] 61.5%
active: [2] 0.825% | [7] -40%

CCC(=C(c1ccc(OCCN2CCCCC2)cc1)c1ccc(OCCN2CCCCC2)cc1)c1ccc(Cl)cc1
active: [1] -84.9% | [2] -74.6% | [3] -96.4% | [4] -94.5% | [5] -82.2% | [6] -81.2% | [7] -96.8% | [8] -89.7% | [9] -84.8% | [10] -97%

N#Cc1c(-c2ccccc2)cc(-c2ccc(Nc3nc(Nc4ccc(Cl)cc4)nc(Nc4ccc(Cl)cc4)n3)cc2)nc1N
active: [1] -38.3% | [2] 9.85% | [5] -35.4% | [7] -13.8% | [9] -88.7% | [10] -80.9%
inactive: [3] 66% | [4] 100% | [6] 20.7% | [8] 54.5%

O=S(=O)(Nc1ccc(F)cc1F)c1ccc(-c2cnc(C3CC3)o2)cc1
active: [3] -13.1% | [7] 6.16%
inactive: [1] 23.7% | [2] 14% | [4] 46.5% | [5] 26.6% | [6] 42.5% | [8] 27.4% | [9] 41.5% | [10] 63.5%

N#Cc1nc(-c2ccc(F)cc2)oc1S(=O)(=O)N1CCOCC1
inactive: [2] 36.5% | [3] 91.2% | [4] 95.8% | [5] 98.9% | [6] 91% | [7] 82.6% | [8] 89.9% | [10] 85.7%
active: [1] -29.9% | [9] 8.36%

COc1ccc(-c2ccc(-c3ccc(C(=N)N)cc3)s2)cc1Cl
inactive: [3] 100% | [4] 24% | [7] 87.7% | [8] 88.3% | [10] 102%
active: [1] -70.3% | [2] 0.572% | [5] -62.4% | [6] -25% | [9] -76.7%

O=C(COc1ccc(-c2nc3cc(Cl)c(Cl)cc3[nH]2)cc1)N=Nc1c(O)[nH]c2ccc(Cl)cc12
inactive: [1] 80.3% | [2] 33.4% | [3] 68.5% | [4] 56.7% | [5] 34.2% | [6] 61.2% | [7] 85.6% | [8] 91.6% | [9] 60.8% | [10] 73.7%
